In PubChem BioAssay (NCI):
This is part of a sample that, as a whole, favours compounds with a hit. Of some 79,000 tested, about 15% had one in any assay. Active and inactive are the calls of the source. No stated cut-off is given here; in the data, active means growth inhibition above about 70%; inactive means the rest.

assay: NCI Yeast Anticancer Drug Screen. Data for the rad50 strain (AID 155);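 further: 0% = growth of vehicle-only cultures of the same strain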; conditions: S. cerevisiae rad50 strain growth inhibition; at 5.0 µM (retest, dose inferred, filed as 0.5); active compounds read high
Procedure, shortened: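 Vehicle-treated cultures provide the reference for the growth inhibition reported for compound-exposed, repair-deficient yeast.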

| Structure (SMILES) | growth inhibition |
| --- | --- |
| Clc1ccc(-c2nc3ccc(Cl)cc3[nH]2)cc1 | -2% (inactive) |
| O=C1c2ccccc2NC(=O)C2C1C(c1ccccc1)CC2(O)c1ccccc1 (stereo not given) | 7% (inactive) |
| COc1ccc(CC2C(=O)NC(C)C(=O)N(C)C3Cc4ccc(cc4)Oc4cc(ccc4O)CC(C(=O)NC(C)C(=O)NC(C)C(=O)N2C)N(C)C3=O)cc1 (stereo not given) | -6% (inactive) |
| O=C1c2cccnc2-c2nccc3c2c1nc1cc(Br)ccc13 | 61% (inactive) |
| CCN(C(=O)O)c1ccc(/C=C/c2ccnc3ccccc23)cc1 | 4% (inactive) |
| O=C(/C=C/c1cccc(Cl)c1)c1ccccc1 | 16% (inactive) |
| O.O.O=C(O)C(O)C(O)C(OC1OC(CO)C(O)C(O)C1O)C(O)CO.O=C(O)C(O)C(O)C(OC1OC(CO)C(O)C(O)C1O)C(O)CO.[NH-]C1CCCCC1[NH-].[Pt+2] (stereo not given) | -6% (inactive) |
| O=C(N=c1sc2ccccc2s1)N=c1sc2ccccc2s1 | 1% (inactive) |
| Cc1ccsc1/C=N/Nc1ccc2ccccc2n1 | 30% (inactive) |
| CC(C)(C)C1=NC(=S)SC2=NC(=O)C3(NN21)c1ccccc1-c1ccccc13 | 6% (inactive) |
| COC(=O)c1ccc(OC)cc1 | 2% (inactive) |
| Cc1ccc(/C=C2\CN(C)CC3=C2NC(=S)NC3c2ccc(C)cc2)cc1 (stereo not given) | 31% (inactive) |
| O=C1NC(=O)/C(=C/C=C/c2ccccc2)S1 | 19% (inactive) |
| Nc1ccc(Cc2ccc(N)cc2[N+](=O)[O-])c([N+](=O)[O-])c1 | 1% (inactive) |
| COc1ccccc1/C=C\C(=O)c1ccccc1 | 2% (inactive) |
| NNC(=S)NN/C=C(\C=Nc1ccccc1)[N+](=O)[O-] | 19% (inactive) |
| CCCCCCCCCCCCCCCCCO | -4% (inactive) |
| COc1cc(C(c2cc3c(cc2O)OCO3)N2CCOCC2)cc(OC)c1OC (stereo not given) | 0% (inactive) |
| O=C1OCc2cccc3cccc1c23 | 7% (inactive) |
| CSC(=S)NNC(C)c1nccc2ccccc12 (stereo not given) | 23% (inactive) |

| Structure (SMILES) | growth inhibition |
| --- | --- |
| N#Cc1c(Cl)nc2ccccc2c1N=[N+]=[N-] | -1% (inactive) |
| CC(C)(C)CC(C)(C)c1ccc(OCCSC(=N)N)cc1 | 95% (active) |
| COC1CCC(O)C(CO)O1 (stereo not given) | 100% (active) |
| CC(=O)N(C1=C(Cl)C(=O)c2ccccc2C1=O)c1ccc(Cl)cc1 | 98% (active) |
| Cc1nc(N2N=C(c3ccc(Cl)cc3)CCC2=O)sc1[N+](=O)[O-] | 10% (inactive) |
| Cn1c2c(c3ccccc31)CCN1C[C@@H]3CCCC[C@H]3C[C@@H]21 | 0% (inactive) |
| Cn1cc(NC(=O)Nc2cc(C(=O)Nc3cc(C(=O)Nc4ccc5cc(S(=O)(=O)O)cc(S(=O)(=O)O)c5c4)n(C)c3)n(C)c2)cc1C(=O)Nc1cc(C(=O)Nc2ccc3cc(S(=O)(=O)O)cc(S(=O)(=O)O)c3c2)n(C)c1 | 68% (inactive) |
| CC(=O)Oc1c(Cl)cc(Cl)cc1C(c1cc(Cl)cc(Cl)c1OC(C)=O)C(Cl)(Cl)Cl | 6% (inactive) |
| CCCCCc1ccc2cc(C(=O)O)[nH]c2c1 | 4% (inactive) |
| C/C(=N/O)c1cc([N+](=O)[O-])c(O)cc1O | -27% (inactive) |
| CCOC(=O)CNC(=O)Sc1ccc(C(C)(C)C)cc1C | 17% (inactive) |
| S=C(N/N=C1\C=Cc2ccccc2C1)N/N=C1\C=Cc2ccccc2C1 | 0% (inactive) |
| Cc1cccc(Nc2c3c(nc4ccccc24)CCCCC3)c1 | 0% (inactive) |
| Cc1ccc(NS(=O)(=O)c2ccc(C)cc2)cc1 | -7% (inactive) |
| CCOC(=O)C(=CNC(=S)Nc1c(CC)cccc1C(C)(C)C)C(=O)OCC | 6% (inactive) |
| COC1/C=C/OC2(C)Oc3c(C)c(OC(C)=O)c4c(c3C2=O)C(=O)C=C(NC(=O)/C(C)=C\C=C\C(C)C(O)C(C)C(O)C(C)C(OC(C)=O)C1C)C4=O (stereo not given) | 6% (inactive) |
| O=C(O)c1ccc(/C=C2\COc3ccccc3C2=O)cc1 | 5% (inactive) |
| Cc1c2c(c(C)c3ccncc13)S(=O)(=O)c1ccccc1-2 | 88% (active) |
| Oc1c(Cl)cc(Cl)c2cccnc12 | 56% (inactive) |
| Cc1ccc(S(=O)(=O)Nc2ccc3c(c2)C(=O)c2ccccc2-3)cc1 | 14% (inactive) |

same assay, conditions: S. cerevisiae rad50 strain growth inhibition; at 50.0 µM (retest, dose inferred, filed as 5.0); active compounds read high

| Structure (SMILES) | growth inhibition |
| --- | --- |
| Clc1ccc(-c2nc3ccc(Cl)cc3[nH]2)cc1 | 90% (active) |
| O=C1c2ccccc2NC(=O)C2C1C(c1ccccc1)CC2(O)c1ccccc1 (stereo not given) | 87% (active) |
| COc1ccc(CC2C(=O)NC(C)C(=O)N(C)C3Cc4ccc(cc4)Oc4cc(ccc4O)CC(C(=O)NC(C)C(=O)NC(C)C(=O)N2C)N(C)C3=O)cc1 (stereo not given) | 54% (inactive) |
| O=C1c2cccnc2-c2nccc3c2c1nc1cc(Br)ccc13 | 98% (active) |
| CCN(C(=O)O)c1ccc(/C=C/c2ccnc3ccccc23)cc1 | 94% (active) |
| O=C(/C=C/c1cccc(Cl)c1)c1ccccc1 | 98% (active) |
| O.O.O=C(O)C(O)C(O)C(OC1OC(CO)C(O)C(O)C1O)C(O)CO.O=C(O)C(O)C(O)C(OC1OC(CO)C(O)C(O)C1O)C(O)CO.[NH-]C1CCCCC1[NH-].[Pt+2] (stereo not given) | 39% (inactive) |
| O=C(N=c1sc2ccccc2s1)N=c1sc2ccccc2s1 | 10% (inactive) |
| Cc1ccsc1/C=N/Nc1ccc2ccccc2n1 | 72% (active) |
| CC(C)(C)C1=NC(=S)SC2=NC(=O)C3(NN21)c1ccccc1-c1ccccc13 | 86% (active) |
| COC(=O)c1ccc(OC)cc1 | -1% (inactive) |
| Cc1ccc(/C=C2\CN(C)CC3=C2NC(=S)NC3c2ccc(C)cc2)cc1 (stereo not given) | 40% (inactive) |
| O=C1NC(=O)/C(=C/C=C/c2ccccc2)S1 | 91% (active) |
| Nc1ccc(Cc2ccc(N)cc2[N+](=O)[O-])c([N+](=O)[O-])c1 | 0% (inactive) |
| COc1ccccc1/C=C\C(=O)c1ccccc1 | 89% (active) |
| NNC(=S)NN/C=C(\C=Nc1ccccc1)[N+](=O)[O-] | 80% (active) |
| CCCCCCCCCCCCCCCCCO | 6% (inactive) |
| COc1cc(C(c2cc3c(cc2O)OCO3)N2CCOCC2)cc(OC)c1OC (stereo not given) | 23% (inactive) |
| O=C1OCc2cccc3cccc1c23 | 84% (active) |
| CSC(=S)NNC(C)c1nccc2ccccc12 (stereo not given) | 97% (active) |

| Structure (SMILES) | growth inhibition |
| --- | --- |
| N#Cc1c(Cl)nc2ccccc2c1N=[N+]=[N-] | 12% (inactive) |
| CC(C)(C)CC(C)(C)c1ccc(OCCSC(=N)N)cc1 | 100% (active) |
| COC1CCC(O)C(CO)O1 (stereo not given) | 99% (active) |
| CC(=O)N(C1=C(Cl)C(=O)c2ccccc2C1=O)c1ccc(Cl)cc1 | 99% (active) |
| Cc1nc(N2N=C(c3ccc(Cl)cc3)CCC2=O)sc1[N+](=O)[O-] | 85% (active) |
| Cn1c2c(c3ccccc31)CCN1C[C@@H]3CCCC[C@H]3C[C@@H]21 | 55% (inactive) |
| Cn1cc(NC(=O)Nc2cc(C(=O)Nc3cc(C(=O)Nc4ccc5cc(S(=O)(=O)O)cc(S(=O)(=O)O)c5c4)n(C)c3)n(C)c2)cc1C(=O)Nc1cc(C(=O)Nc2ccc3cc(S(=O)(=O)O)cc(S(=O)(=O)O)c3c2)n(C)c1 | 98% (active) |
| CC(=O)Oc1c(Cl)cc(Cl)cc1C(c1cc(Cl)cc(Cl)c1OC(C)=O)C(Cl)(Cl)Cl | 31% (inactive) |
| CCCCCc1ccc2cc(C(=O)O)[nH]c2c1 | 59% (inactive) |
| C/C(=N/O)c1cc([N+](=O)[O-])c(O)cc1O | 70% (active) |
| CCOC(=O)CNC(=O)Sc1ccc(C(C)(C)C)cc1C | 32% (inactive) |
| S=C(N/N=C1\C=Cc2ccccc2C1)N/N=C1\C=Cc2ccccc2C1 | 17% (inactive) |
| Cc1cccc(Nc2c3c(nc4ccccc24)CCCCC3)c1 | 89% (active) |
| Cc1ccc(NS(=O)(=O)c2ccc(C)cc2)cc1 | 92% (active) |
| CCOC(=O)C(=CNC(=S)Nc1c(CC)cccc1C(C)(C)C)C(=O)OCC | 74% (active) |
| COC1/C=C/OC2(C)Oc3c(C)c(OC(C)=O)c4c(c3C2=O)C(=O)C=C(NC(=O)/C(C)=C\C=C\C(C)C(O)C(C)C(O)C(C)C(OC(C)=O)C1C)C4=O (stereo not given) | 70% (active) |
| O=C(O)c1ccc(/C=C2\COc3ccccc3C2=O)cc1 | 85% (active) |
| Cc1c2c(c(C)c3ccncc13)S(=O)(=O)c1ccccc1-2 | 87% (active) |
| Oc1c(Cl)cc(Cl)c2cccnc12 | 96% (active) |
| Cc1ccc(S(=O)(=O)Nc2ccc3c(c2)C(=O)c2ccccc2-3)cc1 | 90% (active) |
